Results reported in the supplement of paper PMC6555819.

How the values were obtained:
Experiment in all cases: PBM binding z-score (relative to random genomic background probes); higher = stronger binding; sequences stand for … in GC…GCGATTGACAGCGTAGAATGAAGG
[1] = system: RARb homodimer (NR concentration 270 nM)
Method in brief: (§1)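 Random background probes are the reference for binding z-scores. These scores derive from regression-normalized fluorescence on custom Agilent 4×180K protein-binding microarrays incubated 1 h with ligand-free nuclear receptor dimers. Binding was detected with antibodies against each partner (one per run).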

[2] = system: RARg:RXRa (NR concentration 270 nM, RXRa partner concentration 90 nM)
Method in brief: as §1

[3] = system: RARg homodimer (NR concentration 270 nM)
Method in brief: as §1

[4] = system: RXRa DBDmut IVT, anti-RXR (DBD mutation: RXRa K156A/R161A, NR concentration 90 nM)
Method in brief: as §1

[5] = system: RXRa homodimer (NR concentration 180 nM)
Method in brief: as §1

[6] = system: THRa:RXRa (NR concentration 90 nM, RXRa partner concentration 90 nM)
Method in brief: as §1

[7] = system: THRa homodimer (NR concentration 90 nM)
Method in brief: as §1

[8] = system: VDR homodimer (NR concentration 270 nM)
Method in brief: as §1

| Sequence | PBM binding z-score [1] | PBM binding z-score [2] | PBM binding z-score [3] | PBM binding z-score [4] | PBM binding z-score [5] | PBM binding z-score [6] | PBM binding z-score [7] | PBM binding z-score [8] |
| --- | --- | --- | --- | --- | --- | --- | --- | --- |
| ATATGTAGGTTAGGGTCACTCAGAAAGTAGGGAA | 3.57 | 3.98 | 3.56 | 1.74 | 5.09 | 4.21 | 3.46 | 2.6 |
| CCGAGTAGGTTACGAGGGGGCATTCCGTGCGAAT | 1.89 | 3.09 | 2.37 | 1.01 | 2.12 | 3.56 | 0.446 | 2.75 |
| ATATGTAGGTTACCGGGTCATTCAGTTTGCGCAT | 3.18 | 3.85 | 2.52 | 1.45 | 4.15 | 3.37 | 2.38 | 4.17 |
| CGTCAACGTTCAACTAAGGTAACGTAAAGCACGC | 0.8 | 0.496 | 0.603 | 0.449 | 0.587 | 3.84 | 1.68 | 0.137 |
| CTATGTAGGTTAAGGGGGTCATTCGGTTTGAAAG | 3.85 | 5.36 | 3.97 | 2.56 | 5.74 | 3.79 | 1.93 | 6.78 |
| AGAACGAGGGCAATGAGTTCATAGCACGGGTGGC | 2.84 | 2.78 | 2.56 | 3.91 | 2.42 | 2.58 | 0.398 | 10.3 |
| CGAACTAGGTCGAAGGACAGTGAAAGGCGACGTA | 0.802 | 0.619 | 1.1 | 0.469 | 0.475 | 0.508 | -0.399 | -0.311 |
| CCAAGTAGGTTACGAGGGGGCATTCAGTGCGAAT | 2.46 | 3.53 | 3.14 | 1.89 | 2.52 | 3.6 | 0.736 | 3.82 |
| TCGAGAAGGTTACGGGGGCATTCAGGGATGAAGA | 3.05 | 4.33 | 3.04 | 2.36 | 4.23 | 4.21 | 1.42 | 3.33 |
| CCTTACGGGTCACTCTAGGTTATAGCATCGGAGT | 3.22 | 4.35 | 4.38 | 2 | 4.27 | 4.93 | 0.527 | 1.39 |
| GCTGCTAGGTCGACTGATGGTCAGCTAAAGCTCG | 0.638 | 1.2 | 0.89 | 0.38 | 0.265 | 0.35 | -0.82 | -1 |
| CGAACTAGGTCAAAGGACAGTGCAAGGCGACGTA | 3.1 | 3.95 | 4.42 | 1.15 | 3.24 | 2.57 | 0.81 | 0.767 |
| TCGAGTAGGTTACGGGGGGATTCAGGGATGAAGA | 1.73 | 2.76 | 2.33 | 2.47 | 2.04 | 3.42 | 1.85 | 2.02 |
| CCTACTGGGCCACTCAGAGGTCATTGATCATATG | 4.26 | 4.46 | 3.39 | 0.734 | 4.43 | 3.41 | 1.71 | 2.75 |
| CCTAGATGGTCAGGAGGTCACACACCGGATATGA | 4.09 | 5.06 | 4.28 | 0.392 | 4.73 | 3.5 | 2.26 | 2.68 |
| CCTACTGGGCCAAGGTCTTTGATCAGTCAAAGCA | 0.263 | -0.131 | -0.0886 | -1 | -0.568 | 0.0825 | -0.301 | -0.659 |
| TCGAGTAGGTTACGGGTGCATTCAGGGATGAAGA | 0.631 | 0.869 | 0.463 | 0.951 | 1.29 | 2.22 | -0.191 | 2.69 |
| CGTCCAAGGTCAAGCTCAGTGAAAGAGACTCGAA | 3.96 | 6.43 | 6.63 | 3.51 | 6.22 | 3.76 | 2.32 | 2.03 |
| CTACGTAGGTTAAGGGGGTCATTCAGTTTGAAAG | 3.61 | 5.6 | 4.1 | 1.87 | 6.27 | 3.9 | 1.23 | 6.07 |

| Sequence | PBM binding z-score [1] | PBM binding z-score [2] | PBM binding z-score [3] | PBM binding z-score [4] | PBM binding z-score [5] | PBM binding z-score [6] | PBM binding z-score [7] | PBM binding z-score [8] |
| --- | --- | --- | --- | --- | --- | --- | --- | --- |
| ATATGTAGGTTAAGGGTCATGCAGGTTGGTTCGC | 3.89 | 5.07 | 3.84 | 1.76 | 6.52 | 3.5 | 1.93 | 3.81 |
| CCTACTGGGCCATTCAGAGGTCATTGTTCATATG | 4.14 | 4.19 | 2.88 | 1.2 | 3.37 | 3.23 | 1.38 | 3.59 |
| CCGAGTAGGTTACGAGGGGGCAGTCAGTGCGAAT | 2.02 | 2.81 | 2.42 | 0.582 | 1.55 | 3.29 | 0.478 | 1.68 |
| CAAACTAGGTCAAAGGTCAAAGACGAGCCAACCA | 5.19 | 9.13 | 7.66 | 2.8 | 10.6 | 4.79 | 1.57 | 3.33 |
| CGAACTAGGTCAAAGAACAGTGAAAGGCGACGTA | 2.03 | 3.41 | 4.27 | 1.3 | 3 | 2.06 | 0.033 | 0.121 |
| CGAACTCGGTCAAAGGACAGTGAAAGGCGACGTA | 1.9 | 2.15 | 2.76 | 0.447 | 0.907 | 0.713 | -0.276 | -0.121 |
| CGAACTAGGTCACCAGGACAGTGCAGAGGTTGGA | 3.73 | 4.5 | 5.27 | 1.53 | 3.58 | 3.36 | 2.27 | 0.862 |
| TCTTGTAGATCAAAGGTTAAGACAGCCGAAGCCT | 1.45 | 1.94 | 1.05 | 0.925 | 3.08 | 1.24 | -0.0838 | 0.141 |
| TCGAGTAGGTTACGGGCGCATTCAGGGATGAAGA | 0.216 | 0.276 | 0.202 | -0.064 | 0.599 | 0.304 | -0.327 | -0.375 |
| ATATGTAGGTTAGGGGCATTCAGAAAGTAGGGAA | 2.01 | 1.14 | 1.14 | 1.45 | 1.21 | 1.73 | 1.35 | 1.82 |
| TCGAGTAGCTTACGGGGGCATTCAGGGATGAAGA | 0.903 | 1.03 | 0.544 | 1.14 | 1.12 | 3.35 | 0.239 | 2.71 |
| TAGCCTCGGTCATTGGGCCAGTATAGTACGCATC | 1.53 | 1.54 | 2.62 | -0.363 | 0.223 | 0.029 | -0.772 | -0.289 |
| ATACGTAGGTTACATCCGGGTCATTCAGGCTATG | 2.79 | 3.59 | 2.17 | 0.372 | 3.06 | 3.81 | 2.5 | 2.66 |
| CAAACTAGGTCAAAGGACAGTGAAAGGCGACGTA | 2.87 | 3.97 | 4.47 | 1.68 | 2.86 | 2.78 | 0.733 | 0.509 |
| TAGCCTAGGTCATTGTGCCAGTATAGTACGCATC | 2.7 | 3.4 | 3.77 | 1.9 | 2.17 | 2.61 | 1.03 | 1.2 |
| CAAACTAGGTCACCAGGACAGTGAAGAGGTTGGA | 3.44 | 4.56 | 5.51 | 1.54 | 3.75 | 3.77 | 2 | 1.03 |
| CCGAGTAGGTTACGAGGGGGCATTCACTGCGAAT | 2.02 | 3.01 | 2.43 | 1.06 | 1.98 | 3.81 | 0.568 | 2.51 |
| TCAAGTAGGTTACGGGGGCATTCAGGGATGAAGA | 2.65 | 3.75 | 3.05 | 2.81 | 3.19 | 3.8 | 2.1 | 4.17 |
| CCGAGTAGGTTACGAGGGGGCATTCGGTGCGAAT | 2.06 | 3.04 | 2.32 | 0.865 | 2.22 | 3.76 | 0.298 | 3.61 |

| Sequence | PBM binding z-score [1] | PBM binding z-score [2] | PBM binding z-score [3] | PBM binding z-score [4] | PBM binding z-score [5] | PBM binding z-score [6] | PBM binding z-score [7] | PBM binding z-score [8] |
| --- | --- | --- | --- | --- | --- | --- | --- | --- |
| TCGAGTAGGTTACGGGGGCACTCAGGGATGAAGA | 2.3 | 3.39 | 2.3 | 1.2 | 2.84 | 3.4 | 1.09 | 1.68 |
| CGAACTAGGTCAAAGGACTGTGAAAGGCGACGTA | 2.43 | 3.69 | 4.11 | 1.71 | 2.93 | 2.19 | -0.114 | -0.0761 |
| CCTACTGGGCGATTCAGAGGTCATTGATCATATG | 3.62 | 3.12 | 2.1 | 0.873 | 3.28 | 2.83 | 0.887 | 2.83 |
| ATCGAAAGGTCGTGACGTGAGTATACAGAAAGGC | 2.18 | 4.37 | 3.53 | 0.904 | 4.94 | 2.15 | -0.269 | 0.662 |
| CGAACTAGGTCAGAGGACAGTGAAAGGCGACGTA | 2.41 | 2.82 | 3.91 | 0.547 | 1.54 | 1.76 | 0.433 | -7.91e-05 |
| CCAGACAGGTGAAAGGTAACTCCGTCTGGTACGC | 0.693 | 1.23 | 0.537 | -0.24 | 2.07 | 0.859 | -0.16 | -0.193 |
| CAAACTAGGTCACAGAGGTCAACGTCCGTGCGTA | 5.75 | 7.28 | 8.09 | 3.2 | 7.63 | 4.9 | 3.25 | 5.58 |
| CGTCCAAGGTAAATGCTAGGTCAGTGAAAGCATT | 2.15 | 1.85 | 1.23 | 0.0865 | 0.316 | 2.53 | 1.11 | -0.194 |
| GATTACGGGTCAAAGGTTATAGCATGAATAGAAT | 3.44 | 7.12 | 4.85 | 2.27 | 9.48 | 3.95 | 0.146 | 1.64 |
| CCTTACGGTTCACTGACAGGTTATAGCATTTGGA | 1.26 | 3.49 | 0.922 | 3.31 | 2.05 | 1.53 | 0.708 | 2.95 |
| TTACCAAAGTGAAAGGTCGTTGATGCACGCCTTG | 1.87 | 1.64 | 1.01 | 0.293 | 2.65 | 1.34 | -0.34 | 1.41 |
| CCGAGTAGATTACGAGGGGGCATTCAGTGCGAAT | 1.12 | 1.31 | 0.84 | 1.36 | 0.919 | 1.85 | -0.0543 | 3.03 |
| GATACAGGGTCAAGGCCAGAGTACGCGTATTGAT | 3.46 | 5.41 | 4.92 | 2.66 | 5.69 | 3.52 | 1.35 | 2.91 |
| CCGACGGGGGCAAGGTTACCATAACGCACAGCCA | 2.54 | 3.79 | 3.51 | 2.32 | 3.35 | 3.09 | 1.26 | 1.78 |
| GGAACGAGGGCATTCGAGTTGATAGCATGGCGAT | 0.687 | 0.932 | 1.3 | 3.13 | 0.756 | 3.03 | -0.775 | 2.78 |
| CTTAGTTGGTCAGGAGGTCACACACCGGATATGA | 4.33 | 5.21 | 4.53 | 1.06 | 4.99 | 3.67 | 2.65 | 2.74 |
| CCTAGTTGGTCAGGAAGTCACACACCGGATATGA | 1 | 0.765 | 0.857 | 0.171 | 0.568 | 0.226 | 0.522 | 0.457 |
| ACAGACAGGTGAGTGAAGGTCACTCAGCTGGACG | 3.64 | 3.32 | 3.72 | -0.197 | 2.89 | 3.41 | 0.198 | 0.819 |
| CTCGAAAGGTCGTGCTCAGGTGAGTACACCAAAC | 2.93 | 5.5 | 4.41 | 2.36 | 5.63 | 4.01 | 1.21 | 2.52 |
